Records with an inconclusive call do not appear. Values without a mark were called inactive. Calls follow the shape of the dose curve; as a rule, active = well fitted activation curve with a large enough effect; inconclusive = small, poorly fitted or top-dose-only effect; inactive = flat fitted curve, though single readings scatter.
test: Primary redox qHTS assay for identification of artifact compounds. (AID 1845223); details: Amplex Red/HRP redox cycling with DTT, fluorescence; series mostly up to 53.8 µM; redox activity (% of DA3003): at the top concentration;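 also: 0% = DMSO and 100% = reference compound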
Procedure, shortened: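 Redox-cycling detection via DTT (250 uM final) oxidation coupled to Amplex Red (25 uM)/HRP (250 mU/mL) in HBSS. 15 min preincubation plus 30 min after DTT, room temperature. Ex/Em 525/598 nm; 4-parameter Hill fit against DMSO and 10 uM DA3003.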

| Structure (SMILES) | redox activity (% of DA3003) |
| --- | --- |
| C[C@@H]1O[C@@H](O[C@@H]2[C@@H](O[C@@H]3O[C@@H](C)[C@H](O[C@@H]4OC[C@H](O)[C@H](O[C@@H]5OC[C@@H](O)[C@H](O)[C@H]5O)[C@H]4O)[C@@H](O[C@@H]4OC[C@](O)(CO)[C@H]4O)[C@H]3O)[C@H](OC(=O)[C@]34CCC(C)(C)C[C@H]3C3=CCC5[C@@]6(C)C[C@H](O)[C@H](O[C@@H]7O[C@H](CO[C@@H]8OC[C@H](O)[C@H](O)[C@H]8O)[C@@H](O)[C@H](O)[C@H]7O)C(C)(C)C6CC[C@@]5(C)[C@]3(C)C[C@H]4O)OC[C@H]2O)[C@H](O)[C@H](O)[C@H]1O (some centres undefined) | 6.31% [at 11.5 µM] |
| Cc1cc(C(=O)Nc2cccc(C(=O)Nc3cccc(C(F)(F)F)c3)c2)on1 | -0.123% |
| COc1ccc2c(OC)c3ccoc3nc2c1OC | 6.27% |
| COc1c2cc(c(O)c1OC)-c1cc(ccc1O)CCC(O)CCCC2 (centres undefined) | -17.3% |
| O=C1NC(=O)C(c2cn3c4c(cccc24)CCC3)C1c1c[nH]c2ccccc12 (centres undefined) | 6.41% |
| Cc1cccc(-c2[nH]c(Cc3cccc(C(N)=O)c3)nc2-c2ccc3nccnc3c2)n1 | 7.16% |
| C[C@@H]1C[C@@H](O)[C@@]23CO[C@@H](O)[C@@H]2CCC[C@@H]3[C@@]12C[C@@H](c1ccoc1)OC2=O | -12.7% |
| CC[C@H](NC(=O)[C@H](CS(=O)(=O)CC1CC1)N[C@@H](c1ccc(F)cc1)C(F)(F)F)C(=O)C(=O)NC1CC1 | 13.4% |
| O=C(O)CCCCCC[C@H]1C(=O)NC(=O)N1CC[C@@H](O)C1CCCCC1 | 3.46% |
| CC1(C)CC2=C3C=CC4C5(C)CCC(O)C(C)(C)C5CCC4(C)C3(C)CCC2(C)C(O)C1 (centres undefined) | 17.7% [at 25.6 µM] |
| COC(=O)c1cc(OC)c(O[C@@H]2O[C@@H](C)[C@H](O)[C@@H](O)[C@H]2O)c(OC)c1 | -15.7% |
| C=CC(C)(O)C(O)CC1C(C)(O)C(O)C(O)C2C(C)(C)CCCC21C (centres undefined) | 9.51% |
| C=C[C@]1(C)C=C2CCC3C(C)(CCC[C@@]3(C)C(=O)O)C2CC1 (some centres undefined) | 7.1% |
| C/C1=C\CCC2=C[C@@H](OC2=O)c2c(C)coc2C1 | 12.1% |
| COc1ncc2cc(C(=O)Nc3cc(C(=O)NCc4cccc(Cl)c4)ccc3Cl)c(=O)[nH]c2n1 | -9.23% |
| O=C(c1ccc2nccnc2c1)N1CCCCC1 | -0.687% |
| O=C1Nc2ccccc2C(O)(c2ccccc2)C1O (centres undefined) | -7.3% |
| C=C1C(=O)O[C@@H]2C[C@H](C)[C@@]3(O)C=C(C(C)=O)[C@]4(CC3C[C@H]12)C(=O)O[C@H]1C[C@@H](C)C(CCC(C)=O)=CC[C@H]14 (some centres undefined) | 0.386% [at 25.6 µM] |
| CCn1c(=O)c(-c2ccn[nH]2)cc2c(C)nc(N)nc21 | -0.915% |
| NC(=O)c1cccc(-c2cc(OC(=O)NC3CCCCC3)ccc2O)c1 | -1.33% |

| Structure (SMILES) | redox activity (% of DA3003) |
| --- | --- |
| O=C(Nc1ccccc1)N1CCN(Cc2ccc3ccccc3n2)CC1 | 8.46% |
| Cn1nc(C(C)(C)C)cc1C(=O)NC(Cc1cccc(Cl)c1)C(=O)NCC#N (centres undefined) | 4.4% |
| CCO[C@@H]1OC(=O)C[C@@H]1NC(=O)[C@@H]1CCCN1C(=O)[C@@H](NC(=O)c1ccc(N)c(Cl)c1)C(C)(C)C | 8.14% |
| C[C@@H]1O[C@@H](O[C@H]2[C@@H]3C=CO[C@@H](O[C@@H]4O[C@H](CO)[C@@H](O)[C@H](O)[C@H]4O)[C@@H]3[C@@]3(CO)O[C@@H]23)[C@H](OC(=O)/C=C/c2ccc(O)c(O)c2)[C@H](O)[C@H]1O | -5.55% [at 25.6 µM] |
| COc1ccc(CC2NCCc3c2[nH]c2ccc(C)cc32)cc1OC (centres undefined) | 5.67% |
| C=C1CCC2C(C)(C(=O)OC)CCCC2(C)C1CCC(C)CC(=O)O (centres undefined) | 5.05% |
| Cc1cc(-c2cc(O)ccc2Cl)cc2nnc(Nc3ccc(OCCN4CCCC4)cc3)nc12 | -6.42% |
| CC(C)(O[C@@H]1O[C@H](CO)[C@@H](O)[C@H](O)[C@H]1O)C(OC(=O)/C=C\c1ccc(O)cc1)C(=O)OCc1ccc(O[C@@H]2O[C@H](CO)[C@@H](O)[C@H](O)[C@H]2O)cc1 (some centres undefined) | -10.9% [at 25.6 µM] |
| C=C[C@H]1C(O[C@@H]2O[C@H](CO)[C@@H](O)[C@H](O)[C@H]2O)OC=C2C(=O)N3CCc4c([nH]c5ccccc45)C3CC21 (some centres undefined) | -4.5% [at 25.6 µM] |
| C=C(C(=O)OC)C1C(O)CC2(C)C(O)CCC(=O)C2C1O (centres undefined) | -10.2% |
| COc1cc(NC(=O)Nc2cccc(CNC(=O)O[C@H]3CCOC3)c2)ccc1-c1cnco1 | 18.9% |
| C/C=C(\C)C(=O)OCC1OC(OC2OC(COC(=O)/C(C)=C/C)C(OC3OC(CO)C(OC(=O)/C(C)=C/C)C(OC(=O)/C(C)=C/C)C3O)C(O)C2O)C(O)C(O)C1OC1OC(CO)C(OC(=O)/C(C)=C/C)C(OC(=O)/C(C)=C/C)C1O (centres undefined) | 2.12% [at 11.5 µM] |
| C=CC(C)(C)C12C=C(OC)C(=O)N3C(C(C)C)C(=O)NC31N(OC)c1ccccc12 (centres undefined) | 13.8% [at 25.6 µM] |
| CC/C=C\CCO[C@@H]1O[C@H](CO)[C@@H](O)[C@H](O)[C@H]1O | -13% |
| O=C(O)/C=C/c1cc2c(cc1O[C@@H]1O[C@H](CO)[C@@H](O)[C@H](O)[C@H]1O)OCO2 | -15% |
| C[C@@H]1O[C@@H](O[C@H]2[C@H](O[C@H]3CC[C@@]4(C)C(CC[C@]5(C)C4C=C[C@]46OC[C@@]7(CCC(C)(C)C[C@H]74)[C@@H](O)C[C@]65C)[C@]3(C)CO)O[C@H](CO)[C@@H](O)[C@@H]2O[C@@H]2O[C@H](CO)[C@@H](O[C@@H]3O[C@@H](C)[C@H](O)[C@@H](O)[C@H]3O)[C@H](O)[C@H]2O)[C@H](O)[C@H](O)[C@H]1O (some centres undefined) | 9.95% [at 11.5 µM] |
| C=C1C[C@]23C[C@H]1CC[C@H]2[C@@]12CC[C@H](O)[C@@](C)(C(=O)O1)[C@H]2[C@@H]3C(=O)O | -15% |
| CC(C)C[C@H](CC(=O)NO)C(=O)N[C@@H](Cc1ccc2ccccc2c1)C(=O)N[C@@H](C)C(=O)NCCN | 6.59% |
| CCCC(=O)O[C@@H]1[C@@H]2[C@@H](OC(C)=O)[C@]3(C)C(=O)[C@H]4[C@@H](OC(C)=O)C(C)(C)C[C@H]4[C@]3(C)C(=O)[C@@]2(OC(C)=O)C[C@@H]1C | -10.7% [at 25.6 µM] |

From PubChem BioAssay (NCATS)
